In the library only some 21% were active in any assay of this set; here they are far more common.
HCV inhibitor = inhibitors of hepatitis C virus infection; AID 651820; Huh7.5.1 HCVcc-Cre infection, luciferase reporter, 44 h; hit rate 3.4% among 340,000; Potency, µM (series often up to 41.8 µM), inactives show at the highest dose activity change, negative = inhibition, hits mostly inhibitors; also: potency is read from the fitted curve at half-maximal effect; % is scaled to controls: 0 for no effect and ±100 for the full control effect
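Seed cells (1,000/well) for 4 h; treat with compound and infect with HCVcc-Cre, moi about 0.5. Incubate 44 h, then detect luciferase activity.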
Cycloheximide cs = counter-screen hit for Shiga toxin inhibitors, cycloheximide; cell reporter, cycloheximide protein synthesis inhibition counterscreen; max response, %; hit rate 12% among 300,000; AID 2314; in the data active = max response mostly above about 13%, no sharp cut-off; inactive = mostly below about 14%; also: read at 38.3 µM for the half of the compounds with a filed dose; 0% is about no effect
AMA1-RON2 inh = inhibitors of Plasmodium falciparum AMA1-RON2 interaction; AlphaScreen AMA1-biotinylated RON2 peptide binding; Potency, µM (highest dose often 58.2 µM), without a hit: at the highest dose activity change, negative = inhibition, hits mostly inhibitors; hit rate 0.2% among 360,000; AID 720542;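 also: potency is read from the fitted curve at half-maximal effect; 0% = vehicle wells and -100% = peptide control; nearly all actives have a fitted effect of over 45% in size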
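AMA1 (3D7) with his tag at 25 nM final met compounds first, then biotinylated RON2 peptide at 25 nM; detection used donor plus acceptor beads, 10 µg/mL apiece, read by AlphaScreen after 30 min at room temperature.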
Shiga inhibitor = inhibitors of Shiga toxin in Vero cells; Vero cells, Shiga toxin protein synthesis inhibition reporter; hit rate 9.2% among 290,000; inhibition, % at 38.7 µM; in the data active = inhibition mostly above about 28%, no sharp cut-off; inactive = mostly below about 43%; also: 0% is about no effect
Pf growth 48h = inhibits P. falciparum growth in the first generation, 48 h. Potency, µM (doses to about 28.7 µM), without a hit: at the top dose activity change, negative = inhibition, hits mostly inhibitors. P. falciparum luciferase growth in erythrocytes, 48 h. hit rate 5.9% among 310,000. AID 504832; also: potency is read from the fitted curve at half-maximal effect; % is scaled to controls: 0 for no effect and ±100 for the full control effect
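Firefly luciferase activity from engineered P. falciparum reports growth; inhibitors lower the luminescent signal. Cultures contained 2% hematocrit erythrocytes at 0.1% final parasitemia.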
Pf growth 96h = inhibits malaria parasite growth, 96 h. P. falciparum luciferase reporter growth, 96 h. Potency, µM (highest dose often 28.7 µM), for the others: at the highest dose activity change, negative = inhibition, usual class: inhibitors. hit rate 6.9% among 320,000; also: potency is read from the fitted curve at half-maximal effect; % is scaled to controls: 0 for no effect and ±100 for the full control effect
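Luminescence readout: decreased luciferase signal marks inhibited growth of reporter-expressing P. falciparum in infected red cells (2% hematocrit, 0.05% parasitemia final), exposed to compound two generations (96 h, 37 C, 5% CO2).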
* marks the source's active call; other numbers are inactive results; i = inactive; ? = inconclusive; . = not tested or not shown; + = active, no number; [ ] = remark or other dose. Unless noted, calls follow the shape of the dose curve; as a rule, active = well fitted curve in the direction sought with a large enough effect; inconclusive = small, poorly fitted or top-dose-only effect, or another doubt; inactive = no such curve, though single readings can be large; an effect the other way counts as inactive or inconclusive.

SMILES	HCV inhibitor	Cycloheximide cs	AMA1-RON2 inh	Shiga inhibitor	Pf growth 48h	Pf growth 96h
O=C(CCN1C(=O)C2CC=CCC2C1=O)Nc1ccc(S(=O)(=O)N2CCCCC2)cc1 (centres undefined)	0%	.	-8%	.	?	-3%
CCc1ccccc1NC(=S)N(Cc1cccnc1)Cc1ccco1	17%	-3	-11%	-7	?	8.3µM*
COc1ccc(/C(O)=C2/C(=O)C(=O)N(Cc3ccco3)C2c2cccs2)cc1 (centres undefined)	3%	-6	5%	-1	25%	83%
Cc1c(C)c2ccc(OC3CCCCC3=O)cc2oc1=O (centres undefined)	-20%	24*	0%	26	22%	?
COc1nnc(-c2ccc(C(=O)N3C[C@@H]4C[C@H](C3)c3cccc(=O)n3C4)cc2)c2ccccc12	-8%	1	-5%	17	?	2.6µM*
COc1cc(NC(=O)Nc2ccccc2)c(OC)cc1NC(=O)CN1CCCCC1	11µM*	4	-16%	36	?	.
CCc1cccc(C)c1NC(=S)NCc1ccc2[nH]c(C)cc2c1	?	-3	32%	-2	13µM*	10µM*
O=C(Cn1cnc2ccccc21)N1CCN(S(=O)(=O)c2ccccc2)CC1	?	-8	1%	-11	16%	19%
COc1ccc(CCNC2=NCCS2)cc1	12%	2	5%	-1	10%	?
CCCCNS(=O)(=O)c1cccc(NC(=O)[C@@H]2O[C@H](CO)[C@H](O)[C@H](O)[C@H]2O)c1	.	.	-10%	.	.	.
COc1cccc(OC)c1C(=O)N1CCNCC1	-3%	-4	0%	.	-8%	?
CC(=O)c1cccc(NC(=O)C2CCCC2)c1	-6%	2	9%	-18	34%	8%
CCOC(=O)CSc1nc2cc3c(cc2cc1C#N)OCO3	-6%	27	0%	182*	207%	39%
COc1cc(/C=C(\NC(C)=O)C(=O)N2CCCCC2)ccc1OC(C)=O	8%	0	0%	14	-8%	0%
S=C(Nc1ccc(Br)cc1)Nc1ccc2c(c1)OCCO2	?	58*	29%	103*	95%	-69%
Cc1onc(-c2ccccc2)c1C(=O)Nc1nnc(CC(C)C)s1	7%	-2	2%	-6	12%	-1%
Cc1c(CCC(=O)NCCCn2ccnc2)c(=O)oc2c(C)c3occ(C(C)(C)C)c3cc12	?	-8	24%	-11	?	9.3µM*
COc1ccc2nc(SCc3ccccc3C)nc(C)c2c1	-4%	12*	38%	0	20%	?
OCCn1c(-c2ccc(F)cc2)csc1=Nc1ccccc1	?	22*	-18%	71*	1%	3%
O=c1[nH]c(=O)c2[nH]c(=S)n(-c3ccccc3)c2[nH]1	6%	.	39%	.	.	.
O=C(CSc1nnc(-c2ccco2)o1)c1ccc[nH]1	?	50*	49%	110*	275%	i
COCCN1C[C@@H](CO)O[C@@H](n2cnc3c(NCCO)ncnc32)C1	.	.	63%	.	.	.
CC(C)c1ccc([C@@H]2O[C@H](CCc3ccccc3)CC3=C2C(=O)OC(C)(C)O3)cc1	.	.	-6%	.	.	.
COc1ccc2oc(C(=O)OCC(=O)Nc3ccccc3OC)c(C)c2c1	1%	.	15%	.	2%	54%
Cc1c(NC(=O)C(C)C)cccc1-c1nc2ncccc2o1	8%	9	8%	25	5%	9.3µM*
SMILES	HCV inhibitor	Cycloheximide cs	AMA1-RON2 inh	Shiga inhibitor	Pf growth 48h	Pf growth 96h
Cc1ccc(NS(=O)(=O)c2ccc(Cl)c(NC(=S)NC(=O)C3CCCCC3)c2)cc1Cl	11µM*	-1	25%	7	?	?
CCOc1cccc(-c2c(C(=O)N/N=C(\C)c3ccccn3)nnn2-c2nonc2N)c1	11µM*	-9	-26%	-5	?	3.7µM*
O=C(Nc1ccc2c(c1)OCCO2)c1ccccc1	-3%	42*	-1%	69*	228%	i
CC1(C(=O)NS(=O)(=O)c2ccc(F)cc2F)CCN1C(=O)Cc1ccc(Cl)cc1Cl (centres undefined)	.	.	-10%	.	.	.
Cc1cccc(NC(=O)Nc2ccc(C)cc2Br)c1	?	32*	23%	61*	103%	-24%
COc1ccccc1CNC(=O)Cc1ccccc1	-19%	35*	2%	35*	0%	-8%
CCCCCCOc1ccc(C(=N)N(CCCC)CCCC)c2ccccc12	.	.	.	.	12µM*	8.5µM*
COc1ccc(CCCN2CCC(CN3CCNC(=O)C3=O)CC2)cc1OC	39%	.	-19%	.	.	.
N/C(=N\OC(=O)CC1CCCCC1)c1ccc(Cl)cc1	14%	30*	20%	73*	7%	35%
Cc1cc(CNC(=O)COC(=O)Cn2[nH]c(=O)c3ccccc3c2=O)cc(C)c1O	-6%	.	-11%	.	?	1%
Cc1c(Cl)cccc1Nc1ncccc1C(=O)OCC(O)CO (centres undefined)	.	-4	.	15	15%	47%
C[C@@H]1CN([C@@H](C)CO)C(=O)c2cc(NS(C)(=O)=O)ccc2O[C@@H]1CN(C)Cc1ccc(C(F)(F)F)cc1	27%[8.37 µM]	.	6%	.	.	.
O=C(OCCOc1ccccc1)c1cccc(S(=O)(=O)N2CCOCC2)c1	1%	.	5%[11.6 µM]	.	?	?
CCOc1cc(N2CCOCC2)c(OCC)cc1NC(=O)COC(=O)c1ccc([N+](=O)[O-])o1	?	.	-10%	.	.	.
OCc1cnc[nH]1	20%	-1	-8%	-9	?	9.3µM*
CCCCCOc1ccc(C2C(C(=O)c3ccc(C)o3)=C(O)C(=O)N2c2cc(C)on2)cc1 (centres undefined)	-15%	15	53%	10	-12%	?
Cc1ccc(C2Nc3ccccc3-c3nc4ccccc4n32)o1 (centres undefined)	?	54*	45%	67*	216%	290%
CS(=O)(=O)N1CCC(Oc2ccccc2C(=O)NC(C2CC2)C2CC2)CC1	5%	16	-6%	45*	-5%	26%
O=C(NCc1ccccn1)C1(C(F)(F)F)CC(CCCO)CCCO1 (centres undefined)	.	-1	.	-7	.	.
CCOc1ccccc1-n1c(SCC(=O)Nc2ccccc2C(=O)O)nc2ccccc2c1=O	23%	36*	-5%	35*	?	72%
O=C(c1ccccc1F)N(Cc1nc2ccccc2c(=O)[nH]1)C1CCCC1	?	-2	51%	-18	-4%	-27%
O=C1/C(=C/c2cccnc2)Sc2ccccc21	10%	13	-11%	-2	?	7.4µM*
O=C(Nc1nc(-c2ccc(Cl)s2)cs1)c1ccco1	?	56*	-9%	81*	41%	60%
CC1CC(C)CN(C(=O)COC(=O)c2cc([N+](=O)[O-])ccc2N2CCOCC2)C1 (centres undefined)	?	.	-1%	.	?	?

Compound activity from PubChem BioAssay.
